This note sets out measurements from PubChem BioAssay (EPA / NIEHS).

The structures appear in SMILES notation. Calls of active or inactive are those of the source. How the source made its calls: active means hit-call score of the fitted dose curve at least 0.9, where 1 is the maximum; inactive means score below 0.9.

Read-out in this assay: Bcl-2 (BID) gene, BID (gene 637)
Description: LTEA_HepaRG_BID: Life Technologies and Expression Analysis (LTEA) Assay for Bcl-2 (BID) gene using HepaRG (AID 2283476). The settings on record: mRNA level, 48 h; actives raise or lower the signal. As to the method:
LTEA_HepaRG is a cell based, multiplexed-readout assay that uses HepaRG, a human liver cell line, with measurements taken at 48 hours after chemical dosing on a 96-well plate.LTEA_HepaRG_BID is one of 102 assay component(s) measured in the LTEA HepaRG cell culture assay. It is a marker of Cell proliferation, survival, death.Data from the assay component LTEA_HepaRG_BID was analyzed into 1 endpoint. This assay endpoint, LTEA_HepaRG_BID, was analyzed with bidirectional fitting relative to DMSO as the negative control and baseline of activity. Using a type of inducible reporter, measures of mRNA induction for gain or loss-of-signal activity can be used to understand regulation of transcription factor activity. To generalize the intended target to other relatable targets, this assay endpoint is annotated to the cell cycle intended target family, where the subfamily is Cell proliferation, survival, death.
A total of 1060 chemcials from the ToxCast library were tested in eight-point concentration-response experiments. Cell culture and cytotoxicity assays were conducted at Thermo Fisher Scientific's Custom Services facility (Madison, WI). A single lot of human HepaRG cells (Thermo Fisher Scientific, Frederick, MD) was used for the cell culture experiments. 96-well format collagen type I coated plates of human HepaRG cells were prepared using established methods. Briefly, cryopreserved HepaRG cells were thawed, plated at a density of approximately 100,000 cells/well in HepaRG Thaw, Plate, and General Purpose media (HPRG770, Thermo Fisher Scientific), and incubated for 48 hours. 0.5% DMSO was selected as vehicle control to balance the requisite need of DMSO in HepaRG cultures to maintain differentiation (for example, baseline metabolism, proportions of hepatocytes vs. cholangiocytes), while enabling further hepatic receptor pathway activation (for example, PXR and CAR) in response to chemical exposure. 48 hours after plating, the culture medium was replaced with HepaRG Serum-Free Incudtion Media. Cells were exposed to each test chemical in duplicate and maintained in CO2 incubators for another 48 hours. Chemical plates were thawed to room temperature and 200x concentrations of treatment groups were prepared. 8-point conentration-reponse curves were made with the highest exposure at 100 uM, followed by half-log dilutions, all in 0.5% DMSO. Each test plate contained variouse controls, induction positive controls (1mM phenobarbital), cytotoxicity positive controls ([…] aflatoxin B1), vehicle controls (0.5% DMSO), and total lysis controls (0.5% DMSO). Cell morphology images were taken using an Essen IncuCyte FLR automated microscope, with six 96-well plates imaged in about 24 minutes. Images were captured and exported and JPEG files. Spent culture media was transfered to black-well plates for the LDH assay, and remaining media was sorted at -80 C for later use. Cells were treated with RLT buffer and frozen until shipped for gene expression analysis. Total RNA was isolated from the cell suspension in 75 uL of Buffer RLT (Qiagen, Germantown, MD 20874) by Quintiles/Expression Analysis (Durham, NC) using a custom isolation procedure. Total RNA from each plate well was transferred to a preamplification plate. Fluidigm's 96.96 Dynamic ArrayTM (Fluidigm, Amsterdam, the Netherlands) technology was used for gene expression analyses by quantitative reverse transcription polymerase chain reaction (qRT-PCR, performed by Quintiles/Expression Analysis, Durham, NC)89. Standard TaqManTM Assays (Applied Biosystems/ThermoFisher Scientific, Foster City, CA) were used to assess the expression of 93 genes selected based on their selectivity and sensitivity to important hepatic receptors known to be modulated by environmental chemicals; importance in human hepatocyte functionality; and hepatotoxicity. […]
Regarding `CCc1cccc(C)c1N(C(=O)CCl)C(C)COC` (stereo not given), the outcome was inactive.

`COc1cccc(C(=O)NN(C(=O)c2cc(C)cc(C)c2)C(C)(C)C)c1C`: the call was inactive. Same read-out and setting: the same measure for `CCOP(=O)(OCC)Oc1cc(C)nc(C(C)C)n1`: “inactive”; for `CON=C(C(=O)OC)c1ccccc1CON=C(C)c1cccc(C(F)(F)F)c1`: “inactive”.

In the case of `C#CCC1=C(C)C(OC(=O)C2C(C=C(C)C)C2(C)C)CC1=O` (stereo not given), the result was inactive. In the case of `FC(F)C(F)(F)OCC(Cn1cncn1)c1ccc(Cl)cc1Cl` (stereo not given), the call was inactive. The same measure, in the same setting: the same measure for `O=C(O)c1cc(Oc2ccc(C(F)(F)F)cc2Cl)ccc1[N+](=O)[O-]`: “inactive”. The AC50 is the concentration giving half of the maximal activity seen. As to `COP(=O)(OC)SCn1c(=O)oc2cc(Cl)cnc21`, the AC50 was 0.00316 µM (active).

Regarding `CCOP(=S)(OCC)Oc1cc(C)nc(C(C)C)n1`, the compound was classed as inactive. Still for that read-out and setting: in the case of `Cc1ccn2nc(S(=O)(=O)Nc3c(F)cccc3F)nc2n1` it was “inactive”. On to `CN(C)C(=O)Nc1cccc(C(F)(F)F)c1`, for which the AC50 is 79.3 µM (active). Turning to `Cc1nn(-c2cc(NS(C)(=O)=O)c(Cl)cc2Cl)c(=O)n1C(F)F`, the call was inactive. The same measure, in the same setting: in the case of `CCOP(=S)(Oc1cnc(C(C)(C)C)nc1)OC(C)C` (stereo not given) it was “inactive”; in that of `CC1(C(=O)Nc2ccc(O)c(Cl)c2Cl)CCCCC1`, “inactive”. As for `CCCCOC(=O)[C@@H](C)Oc1ccc(Oc2ccc(C#N)cc2F)cc1`, the result was inactive. As to `CCCSP(=O)(OCC)Oc1ccc(Br)cc1Cl` (stereo not given), the outcome was inactive.

Consider `Nc1nc(N)nc(NC2CC2)n1`, for which the result was inactive. Still for that read-out and setting: in the case of `CNC(=O)Oc1cccc2c1OC(C)(C)O2` it was “inactive”; in that of `CC1=NNC(=O)N(/N=C/c2cccnc2)C1`, “inactive”. Regarding `O=[N+]([O-])c1cc(C(F)(F)F)c(Cl)c([N+](=O)[O-])c1Nc1ncc(C(F)(F)F)cc1Cl`, the result was inactive.

With `CCCSP(=O)(OCC)SCCC`, the call was inactive. Take `S=C1NCCN1`: the compound was called inactive.

On to `CSc1nnc(C(C)(C)C)c(=O)n1N`, for which the compound was called inactive. With `COc1ccc(C(=CC(=O)N2CCOCC2)c2ccc(Cl)cc2)cc1OC`, the result was inactive. Take `CCOP(=S)(OCC)Oc1ccc2c(C)c(Cl)c(=O)oc2c1`: the outcome was inactive. The same measure, in the same setting: the same measure for `C[N+]1(C)CCCCC1`: “inactive”; for `Cc1cc(C2CC2)nc(Nc2ccccc2)n1`: “inactive”; for `CCc1cnc(C2=NC(C)(C(C)C)C(=O)N2)c(C(=O)O)c1` (stereo not given): “inactive”. Take `Nc1c(Cl)cc([N+](=O)[O-])cc1Cl`: the AC50 was 83.3 µM (active). For the compound `CCOC(=O)COc1cc(-c2nn(C)c(OC(F)F)c2Cl)c(F)cc1Cl`, the result was inactive. In the case of `COP(=O)(OC)OC(Br)C(Cl)(Cl)Br` (stereo not given), the compound was called inactive. Same read-out and setting: the same measure for `CCC(CC)Nc1c([N+](=O)[O-])cc(C)c(C)c1[N+](=O)[O-]`: “inactive”; for `CNC(=O)ON=C(SC)C(=O)N(C)C`: “inactive”. Still for that read-out and setting: in the case of `N#CSCSC#N` it was “inactive”; in that of `CSc1nc(NC(C)C)nc(NC(C)C)n1`, “inactive”; in that of `CC(Oc1cccc(Cl)c1)C(=O)O` (stereo not given), “inactive”. Still for that read-out and setting: in the case of `COc1cc(OC)nc(Sc2cccc(Cl)c2C(=O)O)n1` it was “inactive”; in that of `C=C(C)[C@H]1Cc2c(ccc3c2O[C@@H]2COc4cc(OC)c(OC)cc4[C@@H]2C3=O)O1`, “inactive”. As for `CCCOCC(=Nc1ccc(Cl)cc1C(F)(F)F)n1ccnc1`, the compound was classed as inactive.

For `C#CC(C)(C)NC(=O)c1cc(Cl)cc(Cl)c1`, the compound was called inactive.
